Assay results taken from PubChem BioAssay (EPA / NIEHS).
Results filed as inconclusive are left out. The source made the active and inactive calls. Rule for the calls, unless noted: active = hit-call score of the fitted dose curve at least 0.9, where 1 is the maximum; inactive = score below 0.9.

Columns and labels:
[1] = CCTE_Shafer_MEA_acute_spike_number: CCTE's Neural Acute Assay for Total Number of Spikes, Shafer Lab (AID 2284008)
Outline: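 Read-out is the total spike count over 40 min, expressed as percent change from each well's own pre-treatment baseline and fitted in the loss direction against DMSO. Rat cortical neurons were exposed at 0.03-40 uM on DIV 13 or 15.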

[2] = CCTE_Shafer_MEA_acute_firing_rate_mean: CCTE's Neural Acute Assay for Mean Firing Rate, Shafer Lab (AID 2284009);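 note: analyzed for loss of signal so actives lower firing rate relative to DMSO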
Outline: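 Percent change in well-mean firing rate was derived from extracellular spikes detected at 8x rms noise (300-5000 Hz band-pass) before and after a 40-min compound exposure. Cultures were primary rat cortical neurons, tested at 0.03-40 uM.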

[3] = CCTE_Shafer_MEA_acute_burst_number: CCTE's Neural Acute Assay for Single-Electrode Bursts, Shafer Lab (AID 2284013)
Outline: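 Spontaneous network activity of primary rat cortical neurons was recorded extracellularly on microelectrode arrays at 37 C, with 40-min periods before and during exposure to 0.03-40 uM compound on DIV 13 or 15.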

[4] = CCTE_Shafer_MEA_acute_burst_duration_mean: CCTE's Neural Acute Assay for Mean Burst Duration, Shafer Lab (AID 2284014);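 note: hits are decreases in mean burst duration relative to DMSO controls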
Outline: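 Read-out is the per-well percent change in mean burst duration (first to last spike within a single-electrode burst) between 40-min recordings before and after compound. Cultures were primary rat cortical neurons on MEAs, dosed at 0.03-40 uM on DIV 13 or 15.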

[5] = CCTE_Shafer_MEA_acute_per_burst_spike_number_mean: CCTE's Neural Acute Assay for Average Number of Spikes Per Burst, Shafer Lab (AID 2284015);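 note: hits are decreases in mean spikes per burst versus baseline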
Outline: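 We recorded spontaneous network firing of rat cortical neurons for 40 min before and 40 min during exposure to compound at 0.03-40 uM, at 37 C. Spikes were detected adaptively at 8x rms noise, and the change in average spikes per burst was fitted against DMSO.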

[6] = CCTE_Shafer_MEA_acute_interburst_interval_mean: CCTE's Neural Acute Assay for Mean Interburst Interval, Shafer Lab (AID 2284016);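 note: percent change of mean interburst interval versus each well's own pre-dose baseline; curves fitted for decrease in interburst interval relative to DMSO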
Outline: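 MEA recording of spontaneous network bursting in primary rat cortical cultures; mean interburst interval was compared before and after a 40-min compound exposure (0.03-40 uM) and expressed as percent change, relative to DMSO.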

[7] = CCTE_Shafer_MEA_acute_burst_percentage_mean: CCTE's Neural Acute Assay for Percentage of Spikes in a Burst, Shafer Lab (AID 2284017)
Outline: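 Compounds were tested at 0.03-40 uM on primary rat cortical neuron networks grown over microelectrodes, with at least three wells per compound. Spontaneous firing was recorded for 40 min before and 40 min after dosing, and the change in burst percentage was computed per well.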

[8] = CCTE_Shafer_MEA_acute_burst_percentage_std: CCTE's Neural Acute Assay for Standard Deviation of Burst Percentage, Shafer Lab (AID 2284018);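 note: fitted in the negative direction so actives lower burst percentage SD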
Outline: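 Value is percent change from baseline in the across-electrode SD of spikes-in-bursts percentage, wells with >/= 10 active electrodes. Acute 40-min exposure to 0.03-40 uM on DIV 13 or 15 rat cortical cultures, recorded at 37 C after 40-min baseline.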

[9] = CCTE_Shafer_MEA_acute_per_network_burst_spike_number_mean: CCTE's Neural Acute Assay for Average Number of Spikes in a Network Burst, Shafer Lab (AID 2284019)
Outline: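 Read-out is mean spike count per network burst, taken as percent change between a 40-min pre-exposure and a 40-min post-exposure recording per well. Rat primary cortical neurons on MEAs at 37 C, DIV 13 or 15; compounds at 0.03-40 uM.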

[10] = CCTE_Shafer_MEA_acute_per_network_burst_spike_number_std: CCTE's Neural Acute Assay for Standard Deviation of Number of Spikes in a Network Burst, Shafer Lab (AID 2284020);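 note: fitted for decrease in spike-number SD versus DMSO so actives lower it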
Outline: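 Spontaneous network activity of primary rat cortical neurons is recorded extracellularly before and after a 40-min compound exposure (0.03-40 uM) at 37 C. The endpoint is the well's percent change in burst spike-number SD.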

[11] = CCTE_Shafer_MEA_acute_per_network_burst_electrodes_number_mean: CCTE's Neural Acute Assay for Mean Number of Electrodes in a Network Burst, Shafer Lab (AID 2284021);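 note: curves fitted for decreases only so hits reduce electrodes per burst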
Outline: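 Primary rat cortical networks, mwMEA, 37 C. 20 min stabilization, 40 min baseline, compound 0.03-40 uM, 40 min re-record. Wells need >=10 active electrodes; percent change per well, negative fitting direction.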

[12] = CCTE_Shafer_MEA_acute_cross_correlation_area: CCTE's Neural Acute Assay for Area of Cross Correlation, Shafer Lab (AID 2284024);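 note: area under pooled inter-electrode spike cross-correlation near zero lag as percent change from own baseline; curves fitted for loss of cross-correlation area so actives lower synchrony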
Outline: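 Plates equilibrated 20 min at 37 C, then 40 min baseline was recorded, compound was added (0.03-40 uM), and a further 40 min was recorded. Wells needed ≥10 active electrodes (≥5 spikes/min) on exposure day.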

[13] = CCTE_Shafer_MEA_acute_synchrony_index: CCTE's Neural Acute Assay for Synchrony, Shafer Lab (AID 2284027);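 note: network synchrony index of spontaneous spiking in primary rat cortical neurons on MEAs; fitted for loss of signal so actives lower synchrony relative to DMSO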
Outline: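 Primary rat cortical neurons on 48-well MEAs, dosed at 0.03–40 uM on DIV 13 or 15. Spikes are recorded for 40 min at 37C before and after exposure, and synchrony index (0–1) is expressed as percent change from baseline per well.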

[14] = CCTE_Shafer_MEA_dev_firing_rate_mean: CCTE's Neural Network Formation Assay for Mean Firing Rate, Shafer Lab (AID 2284031)
Outline: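 Primary rat cortical neurons on 48-well MEA plates, exposed from plating day 0 with dosing renewed on DIV 5 and 9. Mean well firing rate over active electrodes, recorded days 5, 7, 9, 12, summarised as trapezoidal AUC.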

[15] = CCTE_Shafer_MEA_dev_per_burst_spike_percent: CCTE's Neural Network Formation Assay for Percent of Spikes in a Burst, Shafer Lab (AID 2284032)
Outline: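 Rat primary cortical neurons on 16-electrode MEA wells, dosed from plating day 0 for 12 days with renewal on DIV 5 and 9; spikes-in-bursts percentage averaged over bursting electrodes, collapsed as AUC across days 5, 7, 9, 12; loss direction versus DMSO.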

[16] = CCTE_Shafer_MEA_dev_active_electrodes_number: CCTE's Neural Network Formation Assay for Number of Active Electrodes, Shafer Lab (AID 2284040; active = hit-call score of the fitted dose curve at least 0.9, where 1 is the maximum)
Outline: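 Primary rat cortical neurons on 16-electrode MEA wells, exposed from day 0 through day 12 with compound renewed at DIV 5 and 9 feeds. Active electrodes (mean firing ≥5 spikes/min) counted at DIV 5, 7, 9, 12; trapezoidal AUC across days, loss-of-signal versus DMSO.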

[17] = CCTE_Shafer_MEA_dev_burst_rate: CCTE's Neural Network Formation Assay for Burst Rate, Shafer Lab (AID 2284042)
Outline: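 Developmental network assay measuring how 12-day exposure of rat cortical neuron cultures alters bursting on extracellular MEA recordings. Values are AUC of well-mean burst rate across four recording days, relative to DMSO vehicle.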

[18] = CCTE_Shafer_MEA_dev_bursting_electrodes_number: CCTE's Neural Network Formation Assay for Number of Bursting Electrodes, Shafer Lab (AID 2284043; active = hit-call score of the fitted dose curve at least 0.9, where 1 is the maximum)
Outline: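 Read-out is the per-well number of electrodes bursting at least once every 2 minutes, recorded on days 5, 7, 9 and 12 and collapsed by trapezoidal area under the curve. Cultures were primary rat cortical neurons on MEA plates, treated continuously from plating.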

[19] = CCTE_Shafer_MEA_dev_burst_duration_mean: CCTE's Neural Network Formation Assay for Mean Burst Duration, Shafer Lab (AID 2284045)
Outline: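 Read-out: average first-to-last-spike interval within single-electrode bursts, averaged over bursting electrodes per well, then summarised as area under the curve across days 5, 7, 9 and 12. Developing rat cortical networks were exposed from day 0.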

[20] = CCTE_Shafer_MEA_dev_interburst_interval_mean: CCTE's Neural Network Formation Assay for Mean Interburst Interval, Shafer Lab (AID 2284046);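 note: well-mean interburst interval of bursting electrodes as AUC over four recording days; curve fitted for decrease in interburst interval relative to DMSO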
Outline: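 Network formation assay in primary rat cortical cultures, exposed from DIV 0 to 12. Mean interburst interval per well, integrated as AUC over four recordings.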

[21] = CCTE_Shafer_MEA_dev_inter_network_spike_interval_mean: CCTE's Neural Network Formation Assay for Mean Inter-network Spike Interval, Shafer Lab (AID 2284047)
Outline: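 Compound was given at plating to primary rat cortical neurons and renewed with full medium changes on DIV 5 and 9. Extracellular activity was recorded on days 5, 7, 9, 12; AUC values were fitted for loss relative to DMSO control.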

[22] = CCTE_Shafer_MEA_dev_network_spike_number: CCTE's Neural Network Formation Assay for Number of Network Spikes, Shafer Lab (AID 2284048);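 note: synchronized bursts across electrodes counted on days 5 7 9 12 and integrated as AUC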
Outline: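 Developing networks of primary rat cortical neurons are treated over 12 days starting at plating, with media and compound fully replaced on DIV 5 and 9. Network spike counts from four recording days are integrated as trapezoidal AUC.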

[23] = CCTE_Shafer_MEA_dev_network_spike_peak: CCTE's Neural Network Formation Assay for Mean Number of Electrodes in Network Spike, Shafer Lab (AID 2284049)
Outline: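 Rat cortical primary culture, 1.5 x 10^5 cells/well, 48-well MEA (16 electrodes/well). Dosing day 0 through DIV 12, full media/compound exchange DIV 5, 9. AxIS adaptive spike detection; AUC over days 5/7/9/12; loss-of-signal vs DMSO.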

[24] = CCTE_Shafer_MEA_dev_spike_duration_mean: CCTE's Neural Network Formation Assay for Mean Spike Duration, Shafer Lab (AID 2284051);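 note: mean network spike duration pooled as area under curve over DIV 5 to 12 recordings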
Outline: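 With DMSO as baseline, loss of mean network spike duration was scored from extracellular recordings of rat cortical neurons on MEA plates. Exposure spanned plating to DIV 12; the four recording days were collapsed into one AUC value.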

[25] = CCTE_Shafer_MEA_dev_network_spike_duration_std: CCTE's Neural Network Formation Assay for Standard Deviation of Network Spike Duration, Shafer Lab (AID 2284052);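 note: area under curve of spike duration SD across recording days 5 to 12; hits are decreases in network spike duration SD versus DMSO vehicle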
Outline: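 Developing networks of rat cortical neurons were exposed over twelve days in vitro on 48-well MEA plates. Trapezoidal AUC of recordings (DIV 5–12) was analysed for signal loss relative to DMSO vehicle.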

[26] = CCTE_Shafer_MEA_dev_per_network_spike_spike_number_mean: CCTE's Neural Network Formation Assay for Mean Number of Spikes in a Network Spike, Shafer Lab (AID 2284053)
Outline: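 First, rat cortical cells (1.5 x 10^5/well) were seeded onto MEA wells; second, dosing began at plating and was refreshed on DIV 5 and 9; finally, network-spike spike counts across DIV 5–12 were summarized as AUC.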

[27] = CCTE_Shafer_MEA_dev_per_network_spike_spike_percent: CCTE's Neural Network Formation Assay for Percent of Spikes in a Network Spike, Shafer Lab (AID 2284054)
Outline: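 Rat primary cortical cultures, 1.5 x 10^5 cells/well on MEA. Continuous compound exposure d0–12, medium/compound renewed DIV 5, 9. Network-spike spike % (0.05 s peak window), AUC over 4 recordings, DMSO baseline.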

[28] = CCTE_Shafer_MEA_dev_LDH: CCTE's Lactate Dehydrogenase Assay for Cytotoxicity in the Neural Network Formation Assay, Shafer Lab (AID 2284068; active = hit-call score of the fitted dose curve at least 0.9, where 1 is the maximum;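 note: exposure for twelve days from plating with re-dosing on DIV 5 and 9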)
Outline: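 Developing rat cortical networks on MEA plates are exposed to compound for 12 days from plating. LDH activity is measured spectrophotometrically, with DMSO as baseline.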

[29] = CCTE_Shafer_MEA_dev_AB: CCTE's Alamar Blue Assay for Cytotoxicity in the Neural Network Formation Assay, Shafer Lab (AID 2284083; active = hit-call score of the fitted dose curve at least 0.9, where 1 is the maximum;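 note: resazurin reduction fluorescence as viability of cultured neurons; twelve days of exposure from plating with re-dosing on DIV 5 and 9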)
Outline: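 Cytotoxicity companion to the developmental MEA: primary rat cortical neurons, 12-day exposure starting day 0, compound refreshed DIV 5 and 9; resazurin fluorescence, fitted against DMSO vehicle.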

[30] = CCTE_Shafer_MEA_acute_LDH: CCTE's Lactate Dehydrogenase Assay for Cytotoxicity in the Neural Acute Assay, Shafer Lab (AID 2284086; active = hit-call score of the fitted dose curve at least 0.9, where 1 is the maximum;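 note: active means LDH release rises above DMSO vehicle level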)
Outline: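 Medium from rat cortical neuron MEA cultures sampled right after the 40 min compound-exposure recording; released LDH measured by absorbance at 490 nm. Analyzed as signal gain relative to DMSO.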

[31] = CCTE_Shafer_MEA_dev_mutual_information_norm: CCTE's Neural Network Formation Assay for Mutual Information Normalization, Shafer Lab (AID 2284091)
Outline: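 Developing rat cortical networks on 16-electrode MEA wells are treated throughout formation (DIV 0–12). Shared electrode information is recorded four times, converted to area-under-curve, and fitted for decreases against DMSO vehicle.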

[32] = target: Nucleoli Translocation, AR (gene 367) (UniProt P10275); assay: UPITT_HCI_U2OS_AR_TIF2_Nucleoli_Agonist: University of Pittsburgh U2OS Androgen Receptor-Transcriptional Intermediary Factor 2 (AR-TIF2) Agonism High Content Imaging Assay for Nucleoli Translocation (AID 2283998; active = hit-call score of the fitted dose curve at least 0.9, where 1 is the maximum)
Nucleoli Translocation, AR (gene 367), sequence (P10275 whole entry, looked up): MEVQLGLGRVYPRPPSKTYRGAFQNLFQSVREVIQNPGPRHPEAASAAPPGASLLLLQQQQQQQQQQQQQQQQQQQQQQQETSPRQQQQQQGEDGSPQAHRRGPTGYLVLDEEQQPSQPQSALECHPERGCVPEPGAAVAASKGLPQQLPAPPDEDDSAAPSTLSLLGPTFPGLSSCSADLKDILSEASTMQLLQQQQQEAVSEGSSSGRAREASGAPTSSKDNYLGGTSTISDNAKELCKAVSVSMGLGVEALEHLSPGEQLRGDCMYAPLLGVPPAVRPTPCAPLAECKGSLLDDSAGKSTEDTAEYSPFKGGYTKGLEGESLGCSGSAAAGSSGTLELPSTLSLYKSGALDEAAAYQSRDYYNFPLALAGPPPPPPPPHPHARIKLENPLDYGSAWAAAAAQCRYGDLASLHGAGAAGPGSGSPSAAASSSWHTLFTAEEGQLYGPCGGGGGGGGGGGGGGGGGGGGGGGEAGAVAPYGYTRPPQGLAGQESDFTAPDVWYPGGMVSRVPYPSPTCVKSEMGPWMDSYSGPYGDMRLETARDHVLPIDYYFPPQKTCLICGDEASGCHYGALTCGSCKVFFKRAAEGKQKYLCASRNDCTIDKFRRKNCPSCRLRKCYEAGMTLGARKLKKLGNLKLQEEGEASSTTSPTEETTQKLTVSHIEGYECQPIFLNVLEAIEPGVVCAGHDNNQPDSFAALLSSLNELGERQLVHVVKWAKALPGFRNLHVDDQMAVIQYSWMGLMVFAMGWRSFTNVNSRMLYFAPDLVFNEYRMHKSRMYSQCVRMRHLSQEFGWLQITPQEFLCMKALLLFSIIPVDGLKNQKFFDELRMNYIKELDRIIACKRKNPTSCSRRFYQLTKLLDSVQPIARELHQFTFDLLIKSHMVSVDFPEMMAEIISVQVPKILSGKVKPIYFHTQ
Outline: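 Readout is red (AR-RFP) fluorescence localized to nucleoli, measured by high-content imaging and analysed for increase relative to DMSO. Compound series spanned 0.195 to 50 uM final in 0.5% DMSO.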

[33] = target: Ratio of Nucleoli Translocation and Cytoplasm, AR (gene 367) (UniProt P10275); assay: UPITT_HCI_U2OS_AR_TIF2_Nucleoli_Cytoplasm_Ratio_Agonist: University of Pittsburgh U2OS Androgen Receptor-Transcriptional Intermediary Factor 2 (AR-TIF2) Agonism High Content Imaging Assay for Ratio of Nucleoli Translocation and Cytoplasm (AID 2284000; active = hit-call score of the fitted dose curve at least 0.9, where 1 is the maximum;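 note: hits raise the red nucleolar to cytoplasm ratio above vehicle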)
Ratio of Nucleoli Translocation and Cytoplasm, AR (gene 367), sequence (P10275 whole entry, looked up): as above
Outline: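 Read-out first: nucleolar-to-cytoplasm ratio of red (AR-RFP) signal, quantified by high-content imaging in U2OS cells co-expressing TIF2-GFP. Activity is scored as signal increase over DMSO. Single-point screening used 20 uM final (0.2% DMSO).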

[34] = CCTE_Harrill_HTTr_Viability_MCF7: CCTE's 6-hour Cell Viability Assessment for the High-Throughput Transcriptomics (HTTr) Platform, in MCF-7 cells cultured in DMEM + 10% fetal bovine serum, Harrill Lab (AID 2284010)
Outline: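 MCF-7 cells in DMEM + 10% FBS, 384-well, exposed 6 h to an eight-point dilution series. Membrane integrity scored by high-content imaging of propidium iodide exclusion; bidirectional fit versus DMSO.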

[35] = CCTE_Harrill_HTTr_Apoptosis_MCF7: CCTE's 6-hour Apoptosis Assessment for the High-Throughput Transcriptomics (HTTr) Platform, in MCF-7 cells cultured in DMEM + 10% fetal bovine serum, Harrill Lab (AID 2284011)
Outline: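 MCF-7 (DMEM + 10% FBS), 384-well; 8-pt dilution series, 6 h chemical exposure; caspase-3/7 activation via CellEvent Caspase 3/7 Green, HCI; bidirectional fit vs DMSO.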

[36] = CCTE_Harrill_HTTr_CellCount_MCF7: CCTE's Cell Proliferation Assessment for the High-Throughput Transcriptomics (HTTr) Platform, Harrill Lab (AID 2284012; active = hit-call score of the fitted dose curve at least 0.9, where 1 is the maximum;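 note: cells exposed to compound for six hours; intended direction is loss of nuclei count meaning fewer cells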)
Outline: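 MCF7 cells exposed 6 hours to an eight-point dilution series; Hoechst-stained nuclei counted by high-content imaging. Bidirectional curve fitting against DMSO baseline.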

Measured: outcome

CP(=O)(O)CC[C@H](N)C(=O)O
inactive: [1] | [2] | [3] | [4] | [5] | [6] | [7] | [8] | [9] | [10] | [11] | [12] | [13] | [14] | [15] | [16] | [17] | [18] | [19] | [20] | [21] | [22] | [23] | [24] | [25] | [26] | [27] | [28] | [29] | [30] | [31]

O=c1[nH]c2c(c(=O)n1C1CCCCC1)CCC2
inactive: [32] | [33] | [34] | [35] | [36]

CCOP(=O)(O)OCC
inactive: [34] | [35]
